Screens as filed in PubChem BioAssay.
hgDAF-12 ag: agonists of H. glycines DAF-12 nuclear receptor | activation, % at 6.8 µM | hit rate 1.8% among 370,000 | HEK293 GAL4-hgDAF12 UAS-luciferase reporter, agonist luminescence; normalized to butyrate control | AID 687014;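 active = activation above a cutoff set at the mean of all screened compounds plus 3 SD, cut at about 10% in these data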;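 note: 0% = DMSO wells and 100% = sodium butyrate wells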
DAX1 inh-1: inhibits human nuclear receptor DAX1. hit rate 0.99% among 340,000. HEK293 Gal4-DAX1 luciferase reporter, luminescence. inhibition, % at 6.75 µM. P51843;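 active = inhibition above the mean over all tested compounds plus 3 SD, cut at about 4.2% in these data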;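 note: 0% = DAX1-transfected cells with DMSO and 100% = empty-vector control cells with DMSO; inhibition shows as a rise in luminescence from relieved DAX1 repression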
hcDAF12 agonist: H. contortus DAF-12 activation, primary screen; HEK293 hcDAF-12 lit1-tk-luc reporter, luminescence; 0% DMSO, 100% Δ7-dafachronic acid; activation, % at 6.8 µM; hit rate 1.4% among 370,000; AID 652067;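 active = activation above the mean of all tested compounds plus 3 SD, cut at about 5.5% in these data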;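 note: 100% = response to 3 µM Δ7-dafachronic acid high control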
DAX1 inh-2: inhibitors of DAX1 repression of SF-1 activated StAR promoter; HEK293T StAR-luciferase reporter, SF-1/DAX-1 repression relief; inhibition, % at 6.8 µM; hit rate 1.1% among 370,000;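 active = inhibition above the mean over all tested compounds plus 3 SD, cut at about 3.6% in these data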;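 note: 0% = DAX-1 cells with DMSO and 100% = cells lacking DAX-1 with DMSO; higher inhibition means more luminescence from relief of DAX-1 repression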
ssDAF12 agonist: S. stercoralis DAF-12 activation, primary screen; HEK293 ssDAF-12/GRIP1 lit1-tk-luc reporter, luminescence; % of 3 µM dafachronic acid response; activation, % at 6.8 µM; hit rate 1% among 370,000;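 active = activation above the mean over all tested compounds plus 3 SD, cut at about 0.9% in these data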;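 note: 0% = DMSO-only wells and 100% = 3 µM delta7-dafachronic acid wells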
LXRb hcDAF ctr: activates human LXR-beta, counter-screen for hcDAF-12 agonists | shares compounds with hcDAF12 agonist | HEK293 Gal4-LXR tk-luc reporter, luminescence, 24 h; normalized: DMSO 0%, positive control 100% | activation, % at 6.8 µM | 3,400 tested, under 10 active | AID 743027;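 active = mean percent activation of the reporter above a cutoff set as the average over tested compounds plus their standard deviation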
Target sequence (P55055 whole entry, looked up, the tested form may be a part): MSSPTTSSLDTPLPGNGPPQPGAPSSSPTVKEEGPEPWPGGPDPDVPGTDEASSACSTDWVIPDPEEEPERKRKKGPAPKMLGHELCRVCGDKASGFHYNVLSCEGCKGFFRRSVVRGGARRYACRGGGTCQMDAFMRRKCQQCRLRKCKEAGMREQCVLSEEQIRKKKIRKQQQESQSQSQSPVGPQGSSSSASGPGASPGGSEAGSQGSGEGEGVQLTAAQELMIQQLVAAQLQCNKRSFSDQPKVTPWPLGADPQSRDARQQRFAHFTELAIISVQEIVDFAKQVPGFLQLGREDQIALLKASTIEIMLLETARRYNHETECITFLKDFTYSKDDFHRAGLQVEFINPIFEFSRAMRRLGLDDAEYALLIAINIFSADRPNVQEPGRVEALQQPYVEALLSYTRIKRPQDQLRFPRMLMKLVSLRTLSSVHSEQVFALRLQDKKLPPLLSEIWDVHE
hcDAF12 ag: hcDAF-12 agonism, confirmation assay; activation, % at 6.8 µM; HEK293 hcDAF-12 lit1-tk-luc reporter, luminescence; % of Δ7-dafachronic acid response; hit rate 61% among 3,400; shares compounds with hcDAF12 agonist;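 active = mean activation across triplicate tests above the threshold derived from the earlier primary screen, cut at about 5.5% in these data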;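 note: 0% = DMSO only wells and 100% = 3 µM Δ7-dafachronic acid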
Starred values were filed as active, the others as inactive; / = no result given. Hits are enriched below; roughly 4.1% of the tested compounds scored in any of these assays.

SMILES	hgDAF-12 ag	DAX1 inh-1	hcDAF12 agonist	DAX1 inh-2	ssDAF12 agonist	LXRb hcDAF ctr	hcDAF12 ag
CCC(C)[C@H](NC(=O)OC(C)(C)C)C(=O)N[C@@H](Cc1ccccc1)C(=O)OC (stereo not given in full)	-4	/	-1	0	-1	/	/
COC(=O)[C@H]1C[C@@]2(C#N)c3ccccc3N(C(=O)OC(C)(C)C)[C@H]2N1C(=O)OC(C)(C)C	1	/	-1	0	-1	/	/
COc1ccc(CNc2ncccc2[N+](=O)[O-])cc1	5	0	-1	1	0	/	/
O=C(N[C@@H](Cc1cccnc1)C(=O)N1CCC[C@H]1C(=O)NC1CCCC1)C1CC1	2	/	-2	1	-1	/	/
COC[C@H]1CCCN1c1ccc2c(c1)O[C@H](C)CCN(C1CC1)S2(=O)=O	4	/	0	-1	-1	/	/
CCOc1ccc(NC(=O)/C(C#N)=C/c2cn(CC(=O)O)c3ccccc23)cc1	-2	0	3	0	0	/	/
CCOC(=O)c1sc(=NC(=O)c2ccc(Cl)s2)n(C)c1C	8	3	6.7*	2	0	2	15*
COc1ccccc1C(=O)CC(=O)c1ccccc1	11*	2	6.7*	1	1.5*	1	11*
COc1ccc(CN2CCN(S(=O)(=O)c3ccc(F)cc3)CC2)cc1OC	0	-1	-2	0	-2	/	/
Fc1cccc2sc(Nc3nc4ccccc4s3)nc12	0	2	12*	1	0	1	11*
C#CCNC(=O)C[C@@H]1C(=O)N2CCCC3=C2[C@@]1(C(=O)OC)CCCC3	1	/	-2	0	-1	/	/
Cc1ccc(-n2ncc(Cl)c2C(=O)NC2CC2)cc1	11*	2	8.8*	2	0	0	5.6*
Cc1cccc(NC(=O)c2cnc3sccn3c2=O)n1	3	1	1	1	-1	/	/
O=C(c1ccc(Cl)cc1)C1CCN(c2ncnc3sccc23)CC1	-5	/	-6	/	-3	/	/
Cc1cccc(Cn2cc(COC(=O)N(C)Cc3ccccc3)nn2)c1	-3	/	1	0	-1	/	/
CCCC(=O)Nc1c2c(nn1-c1cccc(C)c1C)CS(=O)(=O)C2	3	-1	8.1*	1	0	0	5
C=C(C)CSc1nnc(-c2cc(-c3ccc(OC)cc3)n[nH]2)n1N	1	/	-3	-1	-1	/	/
O=C(NC1CCCCN(Cc2ccc(Cl)cc2)C1=O)c1ccccc1-c1ccc(Cl)c(Cl)c1 (stereo not given)	-1	/	1	0	-2	/	/
Cc1cc(C(=O)COC(=O)c2ccc(N)c([N+](=O)[O-])c2)c(C)n1Cc1ccc2c(c1)OCO2	-1	0	1	0	-1	/	/
c1ccc2c(c1)Nc1nccnc1S2	7	-1	7.7*	2	0	0	7.5*
O=C(O)c1ccccc1-c1noc(-c2ccccc2F)n1	12*	/	7.3*	/	0	1	5
O=C(NCCCN1CCCC1)c1ccc(CS(=O)(=O)c2ccc(Br)cc2)o1	-2	0	2	1	-2	/	/
O=C(Nc1ccc(Cl)cn1)c1ccc2ccccc2n1	7	2	7.8*	0	1.4*	1	17*
Oc1ccccc1-c1nc2c3ccccc3c3ccccc3c2[nH]1	4	2	7.5*	-1	0	0	5
Cc1ccc(-n2nnc(-c3cc4ccccc4n3C)n2)cc1	3	2	9.7*	1	1.0*	1	13*
SMILES	hgDAF-12 ag	DAX1 inh-1	hcDAF12 agonist	DAX1 inh-2	ssDAF12 agonist	LXRb hcDAF ctr	hcDAF12 ag
Cc1nc(-c2ccccc2)sc1C(=O)O	0	0	-1	1	-1	/	/
COCCNC(=S)NNc1ccccc1[N+](=O)[O-]	2	0	8.7*	-1	0	0	5
CC1=NN(c2ccccc2)C(=O)C1N=Nc1ccc(N)cc1 (stereo not given)	0	-4	1	-3	-1	/	/
Fc1cccc(Cc2c(-c3cccc(Br)c3)nc3c(Cl)cc(C(F)(F)F)cn23)c1	1	/	6.6*	0	0	0	1
CCOC(=O)CNC(=O)CSc1nnc(NC(=O)c2ccc3c(c2)OCO3)s1	4	0	4	2	-1	/	/
Cc1cc(C)cc(NC(=O)c2ccc3nc[nH]c3c2)c1	6	-2	-1	1	-2	/	/
O=C(Nc1nnc(-c2ccccc2Cl)o1)c1nc2ccccc2s1	6	1	8.8*	1	1.2*	0	5
O=[N+]([O-])c1ccccc1CSc1nc2ccccc2o1	6	-1	6.7*	1	0	0	3
COC(=O)[C@]12C[C@H](CC(=O)NCCC(C)C)C(=O)N(Cc3ccc(Cl)cc3Cl)C1=C[C@H](C1CCCC1)O[C@@H]2C	0	/	-3	-1	-1	/	/
NC(=O)c1c(NC(=O)c2ccccc2F)sc2c1CCCC2	13*	5.4*	9.0*	3	0	1	7.3*
COC(=O)c1cc2c(c3c4ccccc4n(S(=O)(=O)c4ccccc4)c13)C(=O)N(Cc1ccc(C(F)(F)F)cc1)C2	2	/	1	0	0	/	/
COc1cccc(NC(=O)c2cc3ccccc3o/c2=N\O)c1	12*	-4	7.5*	2	1.1*	2	11*
CCOC(=O)c1c(C)oc2c1c1c(c3ccccc32)OCN(CCCC(=O)O)C1	7	5.0*	8.9*	2	1.2*	1	12*
Cc1cc2ncc(-c3ncc(C(F)(F)F)cc3Cl)cn2n1	12*	-2	8.3*	2	1	1	6.7*
Cc1ccc(C(=O)Nc2ccccc2C(=O)NC(CC(=O)O)C(=O)O)cc1 (stereo not given)	7	0	7.0*	1	1	0	3
COc1ccc(-c2nc3ccccc3s2)cc1O	4	-5	12*	2	0	1	13*
CCCCN1CC(COCc2ccccc2)Oc2cccc(Oc3ccc(SC)c(C)c3)c2S1(=O)=O (stereo not given)	0	/	-1	0	-1	/	/
